Screening data: PubChem BioAssay, Broad Institute
Tg IFNy HTS: T. gondii growth inhibition with IFN-gamma, primary screen, cell-based; Toxoplasma gondii growth in IFN-gamma-treated host cells; stronger effect = lower value; activity change, negative = inhibition, % (test concentration not listed); 69,000 tested, 3.8% active; in the data active = activity change below about -70%, passing the limit was not always enough;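 also: host cells are HeLa cells infected with Toxoplasma gondii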
A number is an active result; - = inactive. This is one part of a sample in which hits are shown more often than they occur.

SMILES	Tg IFNy HTS
O=C(C[C@H]1C=C[C@@H](NC(=O)Nc2ccc3c(c2)OCO3)[C@H](CO)O1)NCCCN1CCOCC1	-
Cc1cnn(Cc2nc(-c3ccc(NC(=O)CC4CCCC4)cc3)oc2C)c1	-
CC1CCCCN1S(=O)(=O)c1ccc2c(c1)CCC(=O)N2CC(=O)N1CCc2ccccc21 (configuration not stated)	-
COc1ccccc1C1(O)CCN(Cc2cn(CC(=O)NC(C)C)c3ccccc23)CC1	-
COc1ccc(OC)c(-n2cnnc2CN2CCCCC2)c1	-
Cc1ccc(S(=O)(=O)N2CCC3(CC2)NCCN=C3NCc2ccccc2F)c(C)c1	-
Cn1c(C(=O)N2CCCCO2)cc2c1c1ccccc1n2C	-
O=C(NC1CCCC1)C1(Cc2ccccc2-c2coc3ccccc23)CCOCC1	-
COc1cccc(-c2cc(C(=O)N(C)Cc3nnc(-c4ccccc4)o3)on2)c1	-
O=C(C1CCN(c2cncnc2N2CCOCC2)CC1)N1CCC(N2CCCCC2)CC1	-
Cc1ccsc1CN(CCCO)Cc1ccc(F)c(F)c1	-
O=C(C(O)c1ccc(Cl)cc1)N1CCC(O)(CO)CC1 (configuration not stated)	-
Cc1nc(-c2ccc3c(c2)OCO3)cc(C(C)C)n1	-72
c1coc(CN2CCC3(CC2)COCCN3CC2CC2)c1	-
CCS(=O)(=O)N1CCC2(CC1)OC(=O)C(C)=C2C(=O)NCCN1CCCC1	-
CCC(=O)N1CCc2c([nH]c3ccccc23)C12C(=O)Nc1ccc(Br)cc12 (configuration not stated)	-
Cc1ccc(S(=O)(=O)N(C)C[C@@H]2Oc3cc(C#CC4CCCC4)ccc3S(=O)(=O)N([C@@H](C)CO)C[C@@H]2C)cc1	-114
Cc1ccc(C)n1NC(=O)c1ccccc1O	-95
COc1ccccc1C1NC(C(=O)O)Cc2c1[nH]c1ccccc21 (configuration not stated)	-
COc1ccccc1-c1nc(CN(C)S(=O)(=O)c2ccc(C)cc2C)c(C)o1	-104
Cc1ccc(S(=O)(=O)N2CCC3(CC2)Nc2ccc(C)c(C)c2-n2cccc23)cc1C	-
COc1cc(OC)cc(-c2nc(N)c3c(C)c(-c4ccc(OC)c(OC)c4)sc3n2)c1	-
COc1cccc(C)c1NC(=O)c1cccc(CN2CC=CC2)c1	-
CC1CCN(CC(C)(C)NC(=O)c2cc(-c3ccncc3)c3cnccc3n2)CC1	-
C=C(C)COc1c(CN2CCCC2c2c(C)noc2C)cccc1OC (configuration not stated)	-
SMILES	Tg IFNy HTS
CCOC(=O)c1sc2sc(C(=O)OCC)c(-c3ccco3)c2c1N	-
CC(C)Oc1ccc(CNC(=O)c2nc(N3CCOCC3)c3ccccc3n2)cc1	-79.2
C[C@@H]1CN([C@H](C)CO)C(=O)c2cc(NS(=O)(=O)c3cccs3)ccc2O[C@@H](C)CCCCO[C@H]1CN(C)Cc1ccc(Cl)c(Cl)c1	-
COC(=O)CN1C(=O)N(CCc2ccccc2)C2(CCN(Cc3ccncc3)CC2)C1=O	-
O=C(c1ccn[nH]1)N1CCC2(CC(=O)N(c3ccccc3)C2)C1 (configuration not stated)	-
CCc1ncc(CN2CCc3c([nH]c4ccc(Cl)cc34)C2)cn1	-
CS(=O)(=O)N1CCn2c(COCc3cccnc3)nnc2C1	-
Cc1occc1C(=O)Nc1ccc(C(=O)NC2(C)CCCCC2)cc1	-
COc1nc2ccccc2nc1CCC(=O)NC(C)c1ccccn1 (configuration not stated)	-
O=C(/C=C/c1ccc2c(c1)OCO2)N1CCCCC1	-
CC(c1cccc(-c2c(-c3ccccc3)ncn2CCF)c1)N(C)C (configuration not stated)	-
Cc1cc(-c2ccc3c(c2)OCO3)cnc1N	-
Cc1ccc(-c2nnc(-c3nc(NCCc4cccs4)c4ccccc4n3)o2)cc1	-
COc1ccc2c(c1)NC1(CCN(S(=O)(=O)c3cccs3)CC1)c1cccn1-2	-
N#CCN1CCC2(CC1)CC(=O)N(CC1CCCO1)c1ccccc12 (configuration not stated)	-
O=C(NC(Cc1c[nH]c2ccccc12)C(=O)O)c1ccc(Cl)cc1 (configuration not stated)	-
COc1ccc(C)cc1NC(=O)Cn1ncc2c(N3CCN(c4ccccn4)CC3)ncnc21	-
Cc1cccc(-c2nnc(-c3nc(NC(C)c4ccccc4)c4ccccc4n3)o2)c1 (configuration not stated)	-94
CN(Cc1cccc(Cl)c1)c1nc(-c2cccnc2)nc2c1cnn2C	-82
O=C(NC1CCN(Cc2ccccc2)CC1)c1csc(-c2ccc(N3CCCC3)nc2)n1	-85
COc1ccc(-c2nc(CCNC(=O)c3cccs3)cs2)cc1OC	-
S=C(N/N=C1\CCCc2c1[nH]c1ccc(Br)cc21)Nc1ccccc1	-82
O=C(Nc1cc(C(F)(F)F)ccc1N1CCCCC1)c1ccncc1	-
CN=C(NC#N)Nc1ccc(C2=NNC(=O)CC2C)cc1 (configuration not stated)	-
O=S(=O)(NCCc1csc(-c2cccc(F)c2)n1)c1ccc(F)cc1F	-
Cc1cccc(CN2CCC3(CCC(COCC4CC4)N3C)CC2)n1 (configuration not stated)	-85
Cc1cccc(-c2nnc(-c3nc(N4CCc5ccccc54)c4ccccc4n3)o2)c1	-
COc1ccc(-c2ccccc2-n2ccnc2-c2cnc[nH]2)cc1	-
Cc1cc(C)c(-c2cnc(-n3cnnc3)c(C)c2)c(C)c1	-78.3
